Out of some 320,000 compounds screened, about 2,100 (0.66%) were called active. Not shown: some 53% with an inconclusive outcome. The call rests on the fitted dose curve; in most records, active means well fitted inhibition curve with a large enough effect in the signal ratio, with a control signal flat (not every such curve was filed as active); inconclusive means small, poorly fitted or top-dose-only effect, or effect the other way, or a change in a side signal; inactive means flat fitted curve, though single readings scatter; the % refers to the signal ratio. The sample as a whole holds a higher share of actives than the screen did.
Potency means the concentration at half of the fitted maximal effect.

A short description of the experiment: qHTS Assay for Lipid Storage Modulators in Drosophila S3 Cells.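 On cell number change: cells counted by Cell Tracker Red CMTPX staining in the red channel.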 On lipid storage change, negative = inhibition: on the % scale 0 is the no-effect control and ±100 the full control effect. Conditions: BODIPY lipid droplet fluorescence, 18-24 h, cells fed with added oleic acid; cell number change: measured here: cell count max response; series mostly up to 46.1 µM; lipid storage change, negative = inhibition: at the top concentration. Put shortly:
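Drosophila S3 cells got compounds at several concentrations plus oleic acid (400 uM solution). Laser-scanning cytometry with 488 nm excitation read lipid droplets at 500-530 nm and cells at 575-640 nm. Percent activity was relative to 20 uM Triacsin C.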
On the technique in general: In qHTS, concentration-response curves come from the screen itself.
As to `CN(C(=O)c1cccnc1)c1nnc(-c2cccnc2)s1`, the “lipid storage change, negative = inhibition” value is 12.5% (inactive) and the cell number change is -7.8%. For the molecule `COc1cc(CNC2CCCCCCC2)cc(Cl)c1OCC(N)=O`, the “lipid storage change, negative = inhibition” value is -14.6% (inactive) and the cell number change is 6.3%.

Turning to `O=C(O)c1c(Cl)cccc1Cl`, the “lipid storage change, negative = inhibition” value is 3.03% (inactive) and the cell number change was 4.08%. For the molecule `O=C(COC(=O)c1ccc(Cl)c(S(=O)(=O)N2CCCCC2)c1)NCC1CCCO1` (stereo not given), the “lipid storage change, negative = inhibition” value was 7.99% (inactive) and the cell number change came to 18.1%. Consider `Cc1ccc(C(=O)Nc2cccc(C(=O)O)c2)cc1`, for which the “lipid storage change, negative = inhibition” value was -0.691% (inactive) and the cell number change was found to be -13.9%. On to `CCC(C)NC(=O)CC(NS(=O)(=O)c1ccc(NC(C)=O)cc1)C(C)C` (stereo not given), for which the “lipid storage change, negative = inhibition” value is 2.51% (inactive) and the cell number change amounted to 10.4%.

Take `Cc1ccc2nc3c(cc(C(=O)NCC4CCCO4)n3C)c(=O)n2c1` (stereo not given): the “lipid storage change, negative = inhibition” value was 5.2% (inactive) and the cell number change was 19.4%. On to `Cc1ncoc1C(=O)NCc1ccccc1Cl`, for which the “lipid storage change, negative = inhibition” value was -6.9% (inactive) and the cell number change is -13.1%. In the case of `Cc1ccc(NC(=O)CC(NC(=O)c2ccccc2Cl)c2ccccc2)nc1` (stereo not given), the “lipid storage change, negative = inhibition” value is -13.8% (inactive) and the cell number change is 12.3%. For `Cc1ccccc1NCN1C(=O)C2CCC(C)(C1=O)C2(C)C` (stereo not given), the result was inactive and the cell number change was -11.4%. For the molecule `COc1ccccc1CNC(=O)C(C)n1nc(C)c2c(C)n(-c3ccccc3)nc2c1=O` (stereo not given), the Potency was 5.8 µM (active) and the cell number change is -4.13%. Take `CC(NC(=O)CN(c1ccc(F)cc1)S(C)(=O)=O)c1ccccc1` (stereo not given): the Potency is 4.11 µM (active) and the cell number change was -10.2%. Regarding `O=C(c1cc2n(n1)C(C(F)(F)F)CC(c1ccc(Cl)cc1)N2)N1CCCC1` (stereo not given), the molecule was classed as inactive.

For the molecule `CCC(C)C1NC(=S)N(Cc2ccccc2)C1=O` (stereo not given), the “lipid storage change, negative = inhibition” value was 4.29% (inactive) and the cell number change was -14.7%. With `Cc1ccc2c(c1)N(S(=O)(=O)c1ccc3c(c1)NC(=O)CC(=O)N3)CCO2`, the “lipid storage change, negative = inhibition” value is -11.8% (inactive) and the cell number change was 15%. With `CC(C)CC(OC(=O)c1nsc(Cl)c1Cl)C(=O)NCc1cccs1` (stereo not given), the “lipid storage change, negative = inhibition” value is 0.592% (inactive) and the cell number change was -3.42%.

For the molecule `O=c1c(Cl)c(NCc2ccccc2Cl)cnn1C12CC3CC(CC(C3)C1)C2`, the Potency was 13 µM (active) and the cell number change is -8.24%. With `COc1ccc(-n2nc3c(c2NC(=O)CCCl)CSC3)cc1`, the “lipid storage change, negative = inhibition” value was 25.1% (inactive) and the cell number change worked out at 1.89%.

As for `Cc1ccc2nc(/C(C#N)=C\c3ccc([N+](=O)[O-])o3)[nH]c2c1`, the Potency is 6.51 µM (active) and the cell number change was -22.5%. With `COC(=O)c1ccc(-c2ccc(/C=N/N3C(=O)C4C5C=CC(CC5)C4C3=O)o2)cc1` (stereo not given), the “lipid storage change, negative = inhibition” value was -0.618% (inactive) and the cell number change was 10.1%. In the case of `COc1cc2[nH]c(=O)n(Cc3ccc(C(=O)N4CCC(N5CCCCC5)CC4)cc3)c(=O)c2cc1OC`, the Potency was 0.411 µM (active) and the cell number change was -3.59%.

Consider `COc1ccc(CNC(=O)C2=CC(c3ccc(OC)cc3)=NS(=O)(=O)N2C)cc1`, for which the “lipid storage change, negative = inhibition” value was -22.8% (inactive) and the cell number change was -7.78%.

On to `COCCOc1ccc(C(F)(F)F)cc1NC(=O)COC(=O)c1c(C)noc1C`, for which the “lipid storage change, negative = inhibition” value is -14% (inactive) and the cell number change was -13.3%.

With `O=C1c2ccccc2CN1Cc1ccccc1`, the “lipid storage change, negative = inhibition” value was 13.6% (inactive) and the cell number change turned out to be 10.2%. With `CCOc1cc(C2C(C#N)=C(N)SC(N)=C2C#N)ccc1OCCN1CCOCC1`, the molecule was classed as inactive.

Take `C/C(=N\NC(=O)c1ccn(C)n1)c1ccc(NC(=O)C2CCC2)cc1`: the Potency is 13 µM (active) and the cell number change was -21.2%. On to `CCOc1ccc(CC(C(=O)NN)C(=O)NN)cc1CN(C)C`, for which the Potency was 18.4 µM (active) and the cell number change is -6.71%. For `CCOc1ccc(C=NC23CN4CN(CN(C4)C2)C3)cc1`, the “lipid storage change, negative = inhibition” value was -12.4% (inactive) and the cell number change is 8.43%. Taken in the same sequence, the figures for `O=[N+]([O-])c1ccc(N2CCN(CCO)CC2)cc1Sc1nc2ccccc2[nH]1` were -5.35% (inactive) and -10.6%. Consider `Cc1cc(C)n(CC(O)CN2C(=O)NC(C)(C)C2=O)n1` (stereo not given), for which the “lipid storage change, negative = inhibition” value is 8.19% (inactive) and the cell number change was 7.08%.

As for `Fc1ccc(-c2ccc(/C=N/n3cnnc3)o2)cc1`, the Potency was 10.3 µM (active) and the cell number change was -15.7%. Take `O=C(COC(=O)CCc1c[nH]c2ccccc12)Nc1ccc([N+](=O)[O-])cc1`: the “lipid storage change, negative = inhibition” value is -0.164% (inactive) and the cell number change is -0.284%. Take `Cc1ccccc1N(CC(=O)NC1CCCC1)C(=O)c1csnn1`: the “lipid storage change, negative = inhibition” value is 0.767% (inactive) and the cell number change is -1.91%. On to `Cc1ccc(-n2ncc(C(=O)NC3CC3)c2C2CCN(C(=O)OC(C)(C)C)CC2)cc1`, for which the “lipid storage change, negative = inhibition” value was -3.19% (inactive) and the cell number change came to -12.2%. As for `COc1ccc(CCNS(=O)(=O)c2ccc(Br)cc2)cc1OC`, the “lipid storage change, negative = inhibition” value is 10.6% (inactive) and the cell number change is -6.93%. As to `CCN1C(=O)[C@@H]2C(C(=O)c3cnccn3)=NN[C@@H]2C1=O`, the “lipid storage change, negative = inhibition” value is 1.67% (inactive) and the cell number change came to 10.4%.

For `O=[N+]([O-])c1ccc(-c2ccc(/C=N/Nc3nc(N4CCCC4)nc(N4CCCC4)n3)o2)cc1`, the result was inactive and the cell number change was -13%. Consider `COc1ccc(CCNC(=O)CSc2ccc(-c3ccccc3)nn2)cc1`, for which the “lipid storage change, negative = inhibition” value is -1.45% (inactive) and the cell number change was 2.87%. Take `COc1ccc(NC2CCCN(C(=O)CN3C(=O)c4ccccc4C3=O)C2)cc1OC` (stereo not given): the Potency was 18.4 µM (active) and the cell number change was -13.7%.

`Cc1nn(C)c(C)c1/C=N/NC(=O)CCn1nc(C)c([N+](=O)[O-])c1C`: the “lipid storage change, negative = inhibition” value is 9.31% (inactive) and the cell number change amounted to -10.6%. Regarding `CC(=O)N(Cc1cccnc1)Cc1cc2ccc(C)cc2[nH]c1=O`, the “lipid storage change, negative = inhibition” value was 15.6% (inactive) and the cell number change is -7.01%.

On to `Cc1cnc(C(=O)Nc2cccc(-c3nnc4n3CCCCC4)c2)cn1`, for which the “lipid storage change, negative = inhibition” value is 3.04% (inactive) and the cell number change is 3.24%. For the molecule `COC(=O)COc1ccc(S(=O)(=O)Nc2ccc(C(N)=O)cc2)cc1`, the “lipid storage change, negative = inhibition” value is -14.2% (inactive) and the cell number change is 10.2%. On to `CCOC(=O)Cc1csc(NC(=S)NC(=O)c2ccc(C)cc2)n1`, for which the “lipid storage change, negative = inhibition” value was 8.49% (inactive) and the cell number change turned out to be 12.7%. For `COCCN(C(=O)C(=O)NC1CCCC1)C(C(=O)NC1CCCC1)c1ccccc1F` (stereo not given), the “lipid storage change, negative = inhibition” value is -0.455% (inactive) and the cell number change is 6.8%.

Take `Cn1c(Cn2c(=O)sc3ccccc32)nnc1SCC(N)=O`: the “lipid storage change, negative = inhibition” value was 2.33% (inactive) and the cell number change is 4.82%.

The record behind these values is PubChem BioAssay AID2685 (National Center for Advancing Translational Sciences (NCATS), 2010).
